Records with an inconclusive call do not appear. Entries that show only a call come without a potency. Values without a mark were called inactive. Active and inactive are the calls of the source. Unless noted, the call rests on the fitted dose curve; in most records, active means well fitted curve in the direction sought with a large enough effect in the repeat runs; inconclusive means weak or mixed curves; inactive means no such curve, though single readings can be large; an effect the other way counts as inactive or inconclusive.
Legend:
[1] = qHTS assay to identify small molecule agonists of the RXR signaling pathway - cell viability counter screen (AID 1159529); further: nearly all actives have a fitted effect of over 50% in size; further: potency means the concentration at half of the fitted maximal effect;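 on activity change, negative = cytotoxicity: HEK 293T cells carrying an RXR-alpha UAS beta-lactamase reporter; series mostly up to about 77 µM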
In short: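 HEK 293T RXRa-bla cells, 2% CS-FBS; 5 h settle; cpd 16 h 37 C, 5% CO2; CellTiter-Glo 30 min RT, luminescence. Tetraoctyl ammonium bromide as positive control.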

[2] = qHTS assay to identify small molecule antagonists of the retinoid acid receptor (RAR) signaling pathway - cell viability counter screen (AID 1159551); further: nearly all actives have a fitted effect of over 35% in size; further: potency means the concentration at half of the fitted maximal effect
In short: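 Cytotoxicity counter screen: ATP content quantified by CellTiter-Glo luminescence in C3RL4 cells treated 6 hr at 37 C with compound and retinol (1 uM final). Cells plated at 1,000/well and cultured overnight before dosing.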

[3] = qHTS assay to identify small molecule agonists of the retinoic acid receptor (RAR) signaling pathway (AID 1159553)
In short: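 Luminescence was measured 30 min after luciferase reagent addition at room temperature. Before that, C3RL4 reporter cells (1,000 per well, plated overnight) were treated with compound for 6 hr at 37 C and 5% CO2.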

[4] = target: Luciferin 4-monooxygenase (Photinus pyralis) (UniProt P08659); experiment: qHTS assay to identify small molecule inhibitors of firefly luciferase (AID 1224835); further: nearly all actives have a fitted effect of over 25% in size; further: potency means the concentration at half of the fitted maximal effect; on activity change, negative = inhibition: series mostly up to about 120 µM
Chain of Luciferin 4-monooxygenase (Photinus pyralis) (P08659 whole entry, looked up): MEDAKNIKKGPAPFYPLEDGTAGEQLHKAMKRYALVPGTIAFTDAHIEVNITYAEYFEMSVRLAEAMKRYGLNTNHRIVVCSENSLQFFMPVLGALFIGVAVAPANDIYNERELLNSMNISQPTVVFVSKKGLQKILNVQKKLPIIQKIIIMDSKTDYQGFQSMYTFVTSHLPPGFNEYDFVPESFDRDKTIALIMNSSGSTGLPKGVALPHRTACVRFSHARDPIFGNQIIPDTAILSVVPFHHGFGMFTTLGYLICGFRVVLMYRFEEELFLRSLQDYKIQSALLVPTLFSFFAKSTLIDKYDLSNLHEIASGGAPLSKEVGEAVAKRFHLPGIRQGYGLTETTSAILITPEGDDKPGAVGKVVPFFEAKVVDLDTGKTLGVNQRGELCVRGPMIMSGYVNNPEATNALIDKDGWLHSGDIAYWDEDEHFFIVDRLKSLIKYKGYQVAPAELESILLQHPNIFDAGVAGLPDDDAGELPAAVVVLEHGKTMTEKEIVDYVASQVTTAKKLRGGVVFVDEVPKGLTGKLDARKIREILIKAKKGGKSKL
In short: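 Inhibition of purified Photinus luciferase is measured by luminescence. Substrate levels (D-luciferin, ATP) sit at their KM values. Each compound is tested in a concentration series.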

[5] = qHTS assay to identify small molecule antagonists of the estrogen related receptor signaling pathway with the pleiotropic PPARgamma coactivator (PGC) from Tox21 10K library - cell viability counter screen (AID 1224840; active means well fitted cell-killing curve with a large enough effect in the repeat runs, not every such curve was filed as active; further: nearly all actives have a fitted effect of over 40% in size; further: potency means the concentration at half of the fitted maximal effect)
In short: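 Counter-screen for cytotoxicity: after 17.5 h compound exposure at 37 C, CellTiter-Fluor reagent added to PGC/ERR cells for 30 min and fluorescence read. Cells were seeded at 2,000 per well 6 h before dosing.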

[6] = target: Thyrotropin receptor (Homo sapiens) (UniProt P16473); experiment: qHTS assay to identify small molecule agonists of the thyroid stimulating hormone receptor (TSHR) signaling pathway (AID 1224843; calls by dose curve; further: nearly all actives have a fitted effect of over 45% in size)
Chain of Thyrotropin receptor (Homo sapiens) (P16473 whole entry, looked up): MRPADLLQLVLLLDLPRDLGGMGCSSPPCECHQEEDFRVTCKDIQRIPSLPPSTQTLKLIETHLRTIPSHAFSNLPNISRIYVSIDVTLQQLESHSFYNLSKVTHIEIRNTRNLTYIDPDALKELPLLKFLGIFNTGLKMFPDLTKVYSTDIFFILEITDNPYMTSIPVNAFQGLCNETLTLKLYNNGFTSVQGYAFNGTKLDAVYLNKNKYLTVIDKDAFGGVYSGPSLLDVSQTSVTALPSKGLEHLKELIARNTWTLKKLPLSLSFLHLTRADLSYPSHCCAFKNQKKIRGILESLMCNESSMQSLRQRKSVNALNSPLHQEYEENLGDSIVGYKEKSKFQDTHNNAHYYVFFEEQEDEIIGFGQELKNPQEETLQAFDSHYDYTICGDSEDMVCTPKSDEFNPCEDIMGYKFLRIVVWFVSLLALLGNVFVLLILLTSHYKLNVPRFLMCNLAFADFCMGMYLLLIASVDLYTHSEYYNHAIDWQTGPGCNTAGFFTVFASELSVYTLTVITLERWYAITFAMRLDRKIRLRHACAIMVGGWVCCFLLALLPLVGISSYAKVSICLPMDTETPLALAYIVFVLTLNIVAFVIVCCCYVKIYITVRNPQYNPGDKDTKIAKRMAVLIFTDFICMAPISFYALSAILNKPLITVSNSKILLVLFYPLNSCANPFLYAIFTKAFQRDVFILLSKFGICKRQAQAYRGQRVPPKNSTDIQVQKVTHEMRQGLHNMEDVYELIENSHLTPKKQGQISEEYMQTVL
In short: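 Agonist activity read as cAMP rise via d2/cryptate HTRF competition, 1 h room-temperature detection, in HEK293 cells expressing TSHR. Fifteen-point titrations, each run in triplicate, with a 30 min room-temperature incubation beforehand.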

[7] = qHTS assay to identify small molecule agonists of the constitutive androstane receptor (CAR) signaling pathway - cell viability counter screen (AID 1224836); further: nearly all actives have a fitted effect of over 45% in size; further: potency means the concentration at half of the fitted maximal effect; on viability change, negative = cytotoxic: series mostly up to about 92 µM
In short: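 HepG2-CYP2B6-hCAR, 2500 cells/well, 4 h pre-incubation; cpd 15 conc + PK11195 0.75 uM final; 23 h, 37 C/5% CO2; CellTiter-Fluor, fluorescence.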

[8] = qHTS assay to identify small molecule antagonists of the constitutive androstane receptor (CAR) signaling pathway - cell viability counter screen (AID 1224837); further: nearly all actives have a fitted effect of over 45% in size; further: potency means the concentration at half of the fitted maximal effect; on activity change, negative = cytotoxicity: series mostly up to about 92 µM
In short: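 Cytotoxicity counter-screen: CellTiter-Fluor fluorescence after 23 h compound exposure (15-point qHTS) in double-stable HepG2-CYP2B6-hCAR cells, with 50 nM CITCO added.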

[9] = target: Nuclear receptor subfamily 1 group I member 3 (Homo sapiens) (UniProt Q14994); experiment: qHTS assay to identify small molecule antagonists of the constitutive androstane receptor (CAR) signaling pathway (AID 1224838);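 further: HepG2 cells stably expressing hCAR with CYP2B6 luciferase reporter stimulated by CITCO; nearly all actives have a fitted effect of over 40% in size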; further: potency means the concentration at half of the fitted maximal effect
Chain of Nuclear receptor subfamily 1 group I member 3 (Homo sapiens) (Q14994 whole entry, looked up): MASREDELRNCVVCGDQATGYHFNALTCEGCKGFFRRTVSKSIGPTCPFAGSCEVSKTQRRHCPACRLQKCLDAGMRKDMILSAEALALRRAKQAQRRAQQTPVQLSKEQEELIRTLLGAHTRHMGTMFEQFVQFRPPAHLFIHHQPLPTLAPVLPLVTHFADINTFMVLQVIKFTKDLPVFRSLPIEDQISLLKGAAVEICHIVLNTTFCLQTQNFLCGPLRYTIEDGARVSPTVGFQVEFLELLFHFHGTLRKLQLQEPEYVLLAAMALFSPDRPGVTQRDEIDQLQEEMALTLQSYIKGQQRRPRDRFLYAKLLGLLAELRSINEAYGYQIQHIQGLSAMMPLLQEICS
In short: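 Antagonism measured as luciferase signal (ONE-Glo, 30 min, room temperature) in CAR-stimulated cells: HepG2-CYP2B6-hCAR double-stable line exposed 24 hr at 37 C to compound in a 15-point series plus 50 nM CITCO.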

[10] = target: Nuclear receptor subfamily 1 group I member 3 (Homo sapiens) (UniProt Q14994); experiment: qHTS assay to identify small molecule agonists of the constitutive androstane receptor (CAR) signaling pathway (AID 1224839); further: nearly all actives have a fitted effect of over 15% in size; further: potency means the concentration at half of the fitted maximal effect;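 on activation: HepG2 cells stably carrying human CAR and a CYP2B6 luciferase reporter; series mostly up to about 92 µM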
In short: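 HepG2-CYP2B6-hCAR cells, 2500/well, 4 h pre-incubation; compounds 15 conc.; PK11195 0.75 uM final; 24 h, 37 C/5% CO2; ONE-Glo luciferase read.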

[11] = qHTS assay to identify small molecule antagonists of the estrogen related receptor signaling pathway with the pleiotropic PPARgamma coactivator (PGC) from Tox21 10K library (AID 1224841; call rule not given here; further: actives are mostly falling curves and most rising ones were filed inactive; nearly all actives have a fitted effect of over 50% in size; further: potency means the concentration at half of the fitted maximal effect; on activity, negative = inhibition: series mostly up to about 92 µM)
In short: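 Luminescence (One-Glo, 30 min at room temperature) after 18 h compound treatment at 37 C of PGC/ERR reporter cells plated at 2,000 cells/well and settled 6 h beforehand.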

[12] = qHTS assay to identify small molecule agonists of the estrogen related receptor signaling pathway with the pleiotropic PPARgamma coactivator (PGC) from Tox21 10K library (AID 1224842); further: nearly all actives have a fitted effect of over 15% in size
In short: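 Luminescence from One-Glo (30 min, room temperature) measured after PGC/ERR cells had 18 h at 37 C with pinned compound (23 nL in DMSO). Cells had been seeded at 2,000 per well and pre-incubated 6 h.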

[13] = qHTS assay to identify small molecule antagonists of the estrogen related receptor (ERR) signaling pathway from Tox21 library - cell viability counter screen (AID 1224834); further: nearly all actives have a fitted effect of over 30% in size; further: potency means the concentration at half of the fitted maximal effect
In short: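 CellTiter-Fluor fluorescence, read after 30 min at 37 C, measures viability of ERR cells. Cells plated at 2,000/well and incubated 6 h before pin-tool compound addition, then exposed 17.5 hours at 37 C.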

[14] = qHTS assay to identify small molecule antagonists of the estrogen related receptor (ERR) signaling pathway - cell viability counter screen (AID 1224818);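 further: series mostly up to about 46 µM; viability measured after 17.5 h of compound exposure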
In short: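 Cytotoxicity counter screen: fluorescence from CellTiter-Fluor, added after 17.5 h compound exposure at 37 C and read 30 min later. ERR cell line seeded at 2,000 cells/well, preincubated 6 h before dosing.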

[15] = qHTS assay to identify small molecule agonists of the estrogen related receptor (ERR) signaling pathway (AID 1224820)
In short: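 After 6 h plating (2,000 cells/well) and 18 h compound treatment at 37 C, ERR cells were lysed with One-Glo and luminescence read after 30 min at room temperature.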

[16] = qHTS assay to identify small molecule antagonists of the estrogen related receptor signaling pathway with the pleiotropic PPARgamma coactivator (PGC) cell viability counter screen (AID 1224822; further: series mostly up to about 46 µM)
In short: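 Viability counter-screen read by fluorescence intensity after 30 min with CellTiter-Fluor at 37 C; PGC/ERR reporter cells were exposed to compounds for 17.5 h at 37 C following a 6 h preincubation.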

[17] = qHTS assay to identify small molecule agonists of the estrogen related receptor signaling pathway with the pleiotropic PPARgamma coactivator (PGC) (AID 1224823)
In short: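 Luminescence from One-Glo reagent (30 min, room temperature) was read after 18 h compound treatment at 37 C of PGC/ERR cells plated 6 h beforehand; compounds delivered in DMSO by pin tool.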

[18] = qHTS assay to identify small molecule antagonists of the estrogen related receptor (ERR) signaling pathway (AID 1224819; further: series mostly up to about 46 µM; nearly all actives have a fitted effect of over 50% in size)
In short: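 LOPAC library screened for antagonism as reduced One-Glo luminescence in ERR reporter cells (2,000/well). Compounds were added after 6 h pre-incubation and left 18 h at 37C; reading followed a 30 min room-temperature reagent step.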

[19] = test system: estrogen-related receptor alpha (ERRalpha) with PGC-1alpha coactivator, human; experiment: qHTS assay to identify small molecule antagonists of the estrogen related receptor signaling pathway with the pleiotropic PPARgamma coactivator (PGC) (AID 1224821; calls by dose curve;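 further: series mostly up to about 46 µM; lower luminescence signal means antagonism of PGC/ERR signalling; nearly all actives have a fitted effect of over 50% in size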)
In short: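 Luminescence from One-Glo luciferase reagent (30 min, room temperature) measured after 18 h compound treatment at 37 °C. Cells carry the PGC/ERR reporter and were seeded 6 h prior to dosing.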

CN(C)[C@@H]1C(=O)C(C(N)=O)=C(O)[C@@]2(O)C(=O)C3=C(O)c4c(O)ccc(Cl)c4[C@@](C)(O)[C@H]3C[C@@H]12
Potency [1]: inactive | Potency [2]: inactive | Potency [3]: inactive | Potency [4]: inactive | Potency [5]: inactive | Potency [6]: inactive

Clc1ccc(C(Cl)(Cl)Cl)c(Cl)c1
Potency [1]: 19.6 µM (active) | Potency [2]: inactive | Potency [3]: inactive | Potency [4]: inactive | Potency [7]: inactive | Potency [8]: inactive | Potency [9]: inactive | Potency [10]: inactive | Potency [5]: inactive | Potency [11]: 61.6 µM (active) | Potency [12]: inactive | Potency [6]: inactive

CCOP(=S)(OCC)SCS(=O)(=O)CC
Potency [1]: inactive | Potency [2]: inactive | Potency [13]: inactive | Potency [4]: inactive | Potency [7]: inactive | Potency [8]: inactive | Potency [9]: inactive | Potency [10]: inactive | Potency [5]: inactive | Potency [12]: inactive | Potency [6]: inactive

FC(Cl)(Cl)Cl
Potency [1]: inactive | Potency [2]: inactive | Potency [3]: inactive | Potency [13]: inactive | Potency [4]: inactive | Potency [7]: inactive | Potency [8]: inactive | Potency [5]: inactive | Potency [6]: inactive

Clc1ccc(CCC(Cn2ccnc2)Sc2c(Cl)cccc2Cl)cc1 (configuration not stated)
Potency [1]: 23.9 µM (active) | Potency [2]: inactive | Potency [3]: inactive | Potency [13]: 29.8 µM (active) | Potency [4]: inactive | Potency [7]: inactive | Potency [9]: inactive | Potency [10]: 29.8 µM (active)

COc1cc(N)c(Cl)cc1C(=O)NC1CN2CCC1CC2 (configuration not stated)
Potency [1]: inactive | Potency [2]: inactive | Potency [13]: inactive | Potency [4]: inactive | Potency [7]: inactive | Potency [8]: inactive | Potency [9]: inactive | Potency [10]: inactive | Potency [5]: inactive | Potency [6]: inactive

[Hg+2].[I-].[I-]
Potency [1]: 3.89 µM (active) | Potency [2]: 10.9 µM (active) | Potency [13]: 6.86 µM (active) | Potency [4]: 4.48 µM (active) | Potency [7]: 34.4 µM (active) | Potency [8]: 30.6 µM (active) | Potency [9]: 30.6 µM (active) | Potency [10]: inactive | Potency [5]: 4.33 µM (active)

COC(=O)N(C(=O)N1CO[C@@]2(C(=O)OC)Cc3cc(Cl)ccc3C2=N1)c1ccc(OC(F)(F)F)cc1
Potency [1]: inactive | Potency [2]: inactive | Potency [3]: inactive | Potency [13]: inactive | Potency [4]: inactive | Potency [7]: inactive | Potency [8]: inactive | Potency [5]: inactive | Potency [12]: inactive

ClC(Cl)=C(Cl)Cl
Potency [1]: inactive | Potency [2]: inactive | Potency [13]: inactive | Potency [4]: inactive | Potency [7]: inactive | Potency [8]: inactive | Potency [9]: inactive | Potency [10]: inactive | Potency [5]: inactive | Potency [6]: inactive

Clc1ccc(Oc2ccccc2)cc1
Potency [1]: inactive | Potency [2]: inactive | Potency [13]: inactive | Potency [4]: inactive | Potency [7]: inactive | Potency [8]: inactive | Potency [10]: inactive | Potency [5]: inactive

Brc1c(Br)c(Br)c(Oc2c(Br)c(Br)c(Br)c(Br)c2Br)c(Br)c1Br
activity change, negative = cytotoxicity [1]: 2.64% [at 15.8 µM] | activity change, negative = cytotoxicity [2]: 2.15% [at 19 µM] | viability change, negative = cytotoxic [13]: 0.115% [at 19 µM] | activity change, negative = inhibition [4]: 1.46% [at 23.6 µM] | viability change, negative = cytotoxic [7]: -2.08% [at 19 µM] | activity change, negative = cytotoxicity [8]: 5.53% [at 19 µM] | activation [10]: -0.206% [at 19 µM] | viability change, negative = cytotoxic [5]: 10.1% [at 19 µM] | activity, negative = inhibition [11]: 39.4% [at 19 µM] | activation [12]: 1.27% [at 19 µM] | activation [6]: -5.88% [at 19 µM]

O=c1c(C2CC(c3ccc(-c4ccc(Br)cc4)cc3)Cc3ccccc32)c(O)sc2ccccc12 (configuration not stated)
Potency [1]: inactive | Potency [2]: inactive | Potency [3]: inactive | Potency [4]: inactive | Potency [7]: inactive | Potency [8]: inactive | Potency [9]: inactive | Potency [10]: inactive | Potency [5]: inactive | Potency [11]: 11.9 µM (active) | Potency [12]: inactive | Potency [6]: inactive

O=S(=O)(c1ccc(Cl)cc1)c1ccc(Cl)cc1
Potency [1]: inactive | Potency [2]: inactive | outcome [14]: inactive | outcome [15]: inactive | Potency [16]: inactive | outcome [17]: inactive | Potency [4]: inactive | Potency [7]: inactive | Potency [8]: inactive | Potency [9]: inactive | Potency [10]: 49.2 µM (active) | Potency [5]: inactive | Potency [12]: inactive

C[C@]12CC[C@H]3[C@@H](CCC4=CC(=O)CC[C@@]43C)[C@@H]1CC[C@@H]2O
Potency [1]: inactive | Potency [2]: inactive | Potency [3]: inactive | Potency [13]: inactive | Potency [4]: inactive | Potency [7]: inactive | Potency [8]: inactive | Potency [10]: inactive | Potency [5]: inactive

CC(=[OH+])/C=C(/C)[O-].CC(=[OH+])/C=C(\C)[O-].CC(=[OH+])/C=C(\C)[O-].[Fe]
Potency [1]: inactive | Potency [2]: inactive | Potency [13]: inactive | Potency [4]: 39.9 µM (active) | Potency [7]: inactive | Potency [8]: inactive | Potency [5]: inactive

CS(=O)(=O)c1ccc(C(=O)C2C(=O)CCCC2=O)c([N+](=O)[O-])c1
Potency [1]: inactive | Potency [2]: inactive | outcome [14]: inactive | Potency [18]: inactive | outcome [15]: inactive | Potency [19]: inactive | Potency [16]: inactive | outcome [17]: inactive | Potency [13]: inactive | Potency [4]: inactive | Potency [7]: inactive | Potency [8]: inactive | Potency [9]: inactive | Potency [10]: inactive | Potency [5]: inactive | Potency [11]: 31.2 µM (active) | Potency [12]: inactive

CC(Cc1ccc(C(C)(C)C)cc1)CN1C[C@@H](C)O[C@@H](C)C1 (some centres not stated)
Potency [1]: inactive | Potency [2]: inactive | Potency [13]: inactive | Potency [4]: inactive | Potency [7]: inactive | Potency [8]: inactive | Potency [9]: inactive | Potency [10]: inactive | Potency [5]: inactive | Potency [11]: inactive | Potency [12]: inactive

BrCBr
Potency [1]: inactive | Potency [2]: inactive | Potency [13]: inactive | Potency [4]: inactive | Potency [7]: inactive | Potency [8]: inactive | Potency [9]: inactive | Potency [10]: inactive | Potency [5]: inactive | Potency [6]: inactive
